# Results from PubChem BioAssay (Tox21).
# Values without a mark were called inactive. Results filed as inconclusive are left out. Entries that show only a call come without a potency. Activity calls are given as the source filed them. The call rests on the fitted dose curve; in most records, active means well fitted curve in the direction sought with a large enough effect in the repeat runs; inconclusive means weak or mixed curves; inactive means no such curve, though single readings can be large; an effect the other way counts as inactive or inconclusive.
# What was measured:
# [1] = qHTS RealTime-Glo MT Cell Viability Assay in HEK293 cells - 0 hour (AID 1224880); further: top concentration of the series differs between compounds; nearly all actives have a fitted effect of over 45% in size
# Method in brief: (§1)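 Nonlytic bioluminescent viability monitoring. HEK293 at 600 cells/well with reagent; 5 h settle; compound transfer by pintool; plates held at 37 C and read at set time points.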
# [2] = A CellTox Green Cytotoxicity Assay to monitor cytotoxicity in HepG2 cells - 0 hour (AID 1224882); further: nearly all actives have a fitted effect of over 35% in size
# Method in brief: (§2)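 Real-time, homogeneous cytotoxicity readout: dead-cell DNA staining by CellTox Green in HepG2 monolayers, fluorescence measured at timed intervals up to 40 h of continuous compound exposure.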
# [3] = A CellTox Green Cytotoxicity Assay to monitor cytotoxicity in HepG2 cells - 32 hour (AID 1224883); further: nearly all actives have a fitted effect of over 50% in size; further: potency means the concentration at half of the fitted maximal effect
# Method in brief: as §2
# [4] = A CellTox Green Cytotoxicity Assay to monitor cytotoxicity in HEK293 cells - 8 hour (AID 1224884); further: nearly all actives have a fitted effect of over 35% in size; further: potency means the concentration at half of the fitted maximal effect
# Method in brief: (§3)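 Cytotoxicity was tracked continuously in HEK293 cells by a DNA-binding dye excluded from viable cells. Compounds were transferred in DMSO 5 h after seeding; fluorescence was recorded at intervals up to 40 h.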
# [5] = qHTS RealTime-Glo MT Cell Viability Assay in HepG2 cells - 16 hour (AID 1224885); further: nearly all actives have a fitted effect of over 50% in size; further: potency means the concentration at half of the fitted maximal effect
# Method in brief: (§4)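 Real-time, nonlytic viability: 600 HepG2 cells/well mixed with NanoLuc enzyme plus prosubstrate; 5 h settle, compound (DMSO) added by pintool; luminescence monitored over 40 h at 37 C.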
# [6] = qHTS RealTime-Glo MT Cell Viability Assay in HEK293 cells - 24 hour (AID 1224886); further: nearly all actives have a fitted effect of over 50% in size; further: potency means the concentration at half of the fitted maximal effect; on activity change, negative = cytotoxicity: top concentration of the series differs between compounds
# Method in brief: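 Cells + reagent dispensed (600 cells/well, HEK293) → 5 h at 37 C/5% CO2 → 23 nL compound in DMSO pinned → 40 h at 37 C → luminescence read at 0, 8, 16, 24, 32, 40 h.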
# [7] = qHTS RealTime-Glo MT Cell Viability Assay in HEK293 cells - 8 hour (AID 1224887); further: nearly all actives have a fitted effect of over 50% in size; further: potency means the concentration at half of the fitted maximal effect; on activity change, negative = cytotoxicity: top concentration of the series differs between compounds
# Method in brief: as §1
# [8] = A CellTox Green Cytotoxicity Assay to monitor cytotoxicity in HEK293 cells - 16 hour (AID 1224888); further: nearly all actives have a fitted effect of over 35% in size; further: potency means the concentration at half of the fitted maximal effect
# Method in brief: as §3
# [9] = A CellTox Green Cytotoxicity Assay to monitor cytotoxicity in HEK293 cells - 32 hour (AID 1224881); further: nearly all actives have a fitted effect of over 40% in size; further: potency means the concentration at half of the fitted maximal effect
# Method in brief: as §3
# [10] = qHTS RealTime-Glo MT Cell Viability Assay in HepG2 cells - 0 hour (AID 1224889); further: nearly all actives have a fitted effect of over 50% in size; further: potency means the concentration at half of the fitted maximal effect
# Method in brief: as §4
smiles,measurement,setting,value
CC(=O)N(c1onc(C)c1C)S(=O)(=O)c1ccc(N)cc1,Potency,[1],inactive
same,Potency,[2],inactive
same,Potency,[3],inactive
same,Potency,[4],inactive
same,Potency,[5],inactive
same,Potency,[6],inactive
same,Potency,[7],inactive
same,Potency,[8],inactive
CC(Cl)C(Cl)Cl (configuration not stated),Potency,[1],inactive
same,Potency,[9],48.2 µM (active)
same,Potency,[2],inactive
same,Potency,[5],inactive
same,Potency,[7],inactive
same,Potency,[10],inactive
CC1CC(O)CC(C)(C)C1 (configuration not stated),Potency,[1],inactive
same,Potency,[9],inactive
same,Potency,[2],inactive
same,Potency,[4],inactive
same,Potency,[5],inactive
same,Potency,[7],inactive
same,Potency,[8],inactive
same,Potency,[10],inactive
C[C@@H]1C[C@H]2[C@@H]3CCC4=CC(=O)C=C[C@]4(C)[C@@]3(F)[C@@H](O)C[C@]2(C)[C@@]1(O)C(=O)CO,Potency,[1],inactive
same,Potency,[2],inactive
same,Potency,[3],inactive
same,Potency,[4],inactive
same,Potency,[5],inactive
same,Potency,[6],inactive
same,Potency,[7],inactive
same,Potency,[8],inactive
same,Potency,[10],22.2 µM (active)
Cc1occc1C(=O)Nc1ccc(C(=O)N2CCC(F)(F)/C(=C\C(=O)N3CCC(N4CCCCC4)CC3)c3ccccc32)cc1,Potency,[1],inactive
same,Potency,[9],inactive
same,Potency,[2],inactive
same,Potency,[4],inactive
same,Potency,[5],inactive
same,Potency,[6],5.43 µM (active)
same,Potency,[8],inactive
O=C1NCCN1,Potency,[1],inactive
same,Potency,[2],inactive
same,Potency,[3],inactive
same,Potency,[4],inactive
same,Potency,[5],inactive
same,Potency,[6],inactive
same,Potency,[7],inactive
same,Potency,[10],inactive
O=C(O)C(Cc1cc(I)c(O)c(I)c1)c1ccccc1 (configuration not stated),Potency,[1],inactive
same,Potency,[2],inactive
same,Potency,[3],inactive
same,Potency,[4],inactive
same,Potency,[5],inactive
same,Potency,[6],inactive
same,Potency,[7],inactive
same,Potency,[8],inactive
same,Potency,[10],inactive
C[C@@H]1C[C@H]2[C@@H]3CCC4=CC(=O)C=C[C@]4(C)[C@@]3(F)[C@@H](O)C[C@]2(C)[C@H]1C(=O)CO,Potency,[1],inactive
same,Potency,[2],inactive
same,Potency,[3],inactive
same,Potency,[4],inactive
same,Potency,[5],inactive
same,Potency,[6],inactive
same,Potency,[7],inactive
same,Potency,[8],inactive
O=C(CCCCCCC(=O)Nc1ccccc1)NO,Potency,[1],inactive
same,Potency,[9],inactive
same,Potency,[2],inactive
same,Potency,[4],inactive
same,Potency,[6],2.39 µM (active)
same,Potency,[8],inactive
same,Potency,[10],inactive
OC(CCCN1CCCCC1)(c1ccccc1)c1ccccc1,Potency,[1],inactive
same,Potency,[2],inactive
same,Potency,[3],inactive
same,Potency,[4],inactive
same,Potency,[5],inactive
same,Potency,[6],inactive
same,Potency,[7],inactive
same,Potency,[8],inactive
same,Potency,[10],inactive
CC1=NN(c2ccc(C(=O)O)cc2)C(=O)C1,Potency,[1],inactive
same,Potency,[2],inactive
same,Potency,[3],inactive
same,Potency,[4],inactive
same,Potency,[5],inactive
same,Potency,[6],inactive
same,Potency,[7],inactive
same,Potency,[8],inactive
same,Potency,[10],inactive
CCCCCCCCCCCCCCC[C@H](O)[C@@H](N)CO,Potency,[1],inactive
same,Potency,[9],21.3 µM (active)
same,Potency,[3],26.8 µM (active)
same,Potency,[4],23.9 µM (active)
same,Potency,[6],21.3 µM (active)
same,Potency,[7],23.9 µM (active)
same,Potency,[8],21.3 µM (active)
same,Potency,[10],inactive
CO[C@@]12[C@H](COC(N)=O)C3=C(C(=O)C(C)=C(N)C3=O)N1C[C@@H]1N[C@@H]12,Potency,[1],inactive
same,Potency,[9],inactive
same,Potency,[2],inactive
same,Potency,[4],inactive
same,Potency,[5],3.38 µM (active)
same,Potency,[7],inactive
same,Potency,[8],inactive
same,Potency,[10],inactive
CCNC(=O)N1CCN(CCCC(c2ccc(F)cc2)c2ccc(F)cc2)CC1,Potency,[1],inactive
same,Potency,[2],inactive
same,Potency,[3],21.3 µM (active)
same,Potency,[4],inactive
same,Potency,[5],inactive
same,Potency,[7],16.9 µM (active)
same,Potency,[8],inactive
NC(=O)Nc1ccc(Cl)cc1,Potency,[1],inactive
same,Potency,[9],inactive
same,Potency,[4],inactive
same,Potency,[5],inactive
same,Potency,[6],inactive
same,Potency,[7],inactive
same,Potency,[8],inactive
C=CCCCCCCCCCCCCCCCC,cytotoxicity increase,[9],-2.25% [at 6.97 µM]
same,cytotoxicity,[2],-13.6% [at 6.97 µM]
same,cytotoxicity increase,[3],-20.4% [at 6.97 µM]
same,cytotoxicity increase,[4],-6.36% [at 6.97 µM]
same,"activity change, negative = cytotoxic",[5],-8.12% [at 6.97 µM]
same,"activity change, negative = cytotoxicity",[6],-6.06% [at 6.97 µM]
same,"activity change, negative = cytotoxicity",[7],-0.881% [at 6.97 µM]
same,activity change,[8],"-0.39% [at 6.97 µM, active compounds read high]"
same,"activity change, negative = cytotoxicity",[10],-21.4% [at 6.97 µM]
CC(=O)OCC(=O)[C@@]12OC(C)(C)O[C@@H]1C[C@H]1[C@@H]3C[C@H](F)C4=CC(=O)C=C[C@]4(C)[C@@]3(F)[C@@H](O)C[C@@]12C,Potency,[9],26.8 µM (active)
same,Potency,[2],inactive
same,Potency,[3],inactive
same,Potency,[4],inactive
same,Potency,[5],inactive
same,Potency,[6],inactive
same,Potency,[7],inactive
same,Potency,[8],inactive
same,Potency,[10],2.68 µM (active)
CC(C)(O)c1ccccc1CC[C@@H](SCC1(CC(=O)O)CC1)c1cccc(/C=C/c2ccc3ccc(Cl)cc3n2)c1,Potency,[1],inactive
same,Potency,[2],inactive
same,Potency,[3],inactive
same,Potency,[4],inactive
same,Potency,[5],inactive
same,Potency,[7],inactive
same,Potency,[8],inactive
same,Potency,[10],inactive
CC1(C)O[C@@H]2C[C@H]3[C@@H]4CCC5=CC(=O)C=C[C@]5(C)[C@H]4[C@@H](O)C[C@]3(C)[C@]2(C(=O)CO)O1,Potency,[9],inactive
same,Potency,[2],inactive
same,Potency,[3],inactive
same,Potency,[4],inactive
same,Potency,[5],inactive
same,Potency,[6],inactive
same,Potency,[7],inactive
same,Potency,[8],inactive
CCCCCC=CCC=CCCCCCCCC(=O)OCC,Potency,[9],inactive
same,Potency,[2],inactive
same,Potency,[3],inactive
same,Potency,[4],inactive
same,Potency,[5],inactive
same,Potency,[7],inactive
same,Potency,[8],inactive
same,Potency,[10],inactive
Cc1cc2nc3ccc(=[N+](C)C)cc-3sc2cc1N,Potency,[9],inactive
same,Potency,[2],inactive
same,Potency,[3],inactive
same,Potency,[4],inactive
same,Potency,[5],9.52 µM (active)
same,Potency,[6],2.68 µM (active)
same,Potency,[7],1.9 µM (active)
same,Potency,[8],inactive
same,Potency,[10],inactive
C/C=C(\C)C(=O)OCCC(C)CCC=C(C)C (configuration not stated),Potency,[9],inactive
same,Potency,[2],inactive
same,Potency,[3],inactive
same,Potency,[4],inactive
same,Potency,[5],inactive
same,Potency,[6],inactive
same,Potency,[7],inactive
same,Potency,[8],inactive
same,Potency,[10],inactive
Cc1oc(C)c(C(=O)Nc2ccccc2)c1C,Potency,[1],inactive
same,Potency,[2],inactive
same,Potency,[3],inactive
same,Potency,[4],inactive
same,Potency,[5],inactive
same,Potency,[8],inactive
O=C(/C=C/c1ccccc1)OCCCc1ccccc1,Potency,[1],inactive
same,Potency,[2],inactive
same,Potency,[3],inactive
same,Potency,[4],inactive
same,Potency,[5],inactive
same,Potency,[7],inactive
same,Potency,[8],inactive
same,Potency,[10],inactive
